# Reference: ChEMBL document CHEMBL4513216, “Probing the Open Global Health Chemical Diversity Library for Multistage-Active Starting Points for Next-Generation Antimalarials” (ACS Infect Dis, 2020)
# Out of some 69,000 compounds screened, about 8,600 (12%) showed an effect of 50% or more. For the sample, strong results were picked, then their nearest neighbours and some compounds at random.
# Test system: Plasmodium berghei
# Assay: Screen against P. berghei liver stage (PbLuc), transformed with Luciferase, at 10uM
# Assay type: functional, HepG2
# Conditions: tested at 10 uM
row,SMILES,INHIBITION
1,COC(=O)C(C)N1CCCc2cc(OC)ccc2C1 (stereo not drawn),59.2%
2,Cc1cccc(OCCC(=O)NCC2CN(C)CCO2)c1C (stereo not drawn),-36.85%
3,Fc1ccccc1CN1CCCN(c2ncnc3[nH]ccc23)CC1,26.9%
4,CCC(=O)NC(Cc1cc(N(C)C)nc(C2CC2)n1)c1ccccc1 (stereo not drawn),33.8%
5,Cc1cccc(C(=O)N2CCSCC2)c1NC(=O)c1cccnc1,45%
6,CC(C)(C)c1cc(C(=O)N2CCC(c3cnccn3)CC2)[nH]n1,29.9%
7,c1ccc2c(c1)N(CC1CCOC1)CC21CCN(c2cnccn2)CC1 (stereo not drawn),84.7%
8,O=C(C1CCOCC1)N1CC[C@H]2[C@H]1CCN2c1nncs1,40.8%
9,CN(C)S(=O)(=O)N1CC(c2nc(N)ncc2-c2ccc(F)cc2)C1,-20.6%
10,COc1cccc(CNC(=O)N2CCN(Cc3cc(C)on3)CC2)c1,-1.62%
11,CC(=O)N1CCC(c2nccnc2Nc2cnccn2)CC1,-21.6%
12,O=C(Nc1ccccc1-c1cccs1)N1CCOCC1,-11.6%
13,Cc1cc(C(=O)N2CCc3ncc(CN4CCOCC4)n3CC2)no1,35.8%
14,CCC(CO)N(Cc1ccsc1)Cc1ccccc1C#N (stereo not drawn),37.6%
15,Cc1cc(=O)c2ccccc2n1CC1CCNC1 (stereo not drawn),12.8%
16,COCCn1ccc2cc(C(=O)NC3CCOC(C)(C)C3)ccc21 (stereo not drawn),-16.5%
17,NCCSc1nccc(-c2cnc(C3CC3)nc2-c2ccco2)n1,75.3%
18,Cc1ccc2c(c1)c(CNC(=O)C1CC(=O)N(C3CC3)C1)nn2C (stereo not drawn),-6.34%
19,CN(Cc1nnnn1C1CC1)CC1COc2ccccc2O1 (stereo not drawn),17.5%
20,CN1CCC(NC(=O)NCCNc2ccccn2)CC1,16.1%
21,COc1cc2c(cc1OC)C(=O)C(Sc1nnc(C)o1)C2 (stereo not drawn),27.5%
22,c1ccc(-c2cc(CNCCN3CCOCC3)c3nnnn3c2)cc1,5.11%
23,Cc1nc(C(=O)N2CCCC2c2noc(C3CC3)n2)c[nH]1 (stereo not drawn),31.8%

row,SMILES,INHIBITION
1,Cc1occc1C(=O)N1C[C@H]2CCCC(OCc3cccnc3)[C@H]2C1 (stereo partly drawn),30.3%
2,Cc1nc(C(=O)N2CCC(c3nnc(Cn4ccnc4)n3C)CC2)cs1,-19.5%
3,c1ncn(CC2CCCN2Cc2csc(C3CCCCC3)n2)n1 (stereo not drawn),23.5%
4,CC1(c2ccccc2)CCCN(Cc2cncn2C2CCCC2)C1 (stereo not drawn),89.6%
5,Cc1cc(C)n(CC(=O)N2CCC(c3ccn4nccc4n3)CC2)n1,19.5%
6,CNS(=O)(=O)c1ccc(CNC(=O)N(CC(C)C)C(C)C)cc1,31.2%
7,O=C1CCN(C(=O)NCc2ccccc2Oc2ccccc2)CCN1,11.4%
8,COCCOCC(=O)N1CCCC(c2ncc[nH]2)C1 (stereo not drawn),-45%
9,COc1c(C(=O)NC(C)CC(=O)c2cccs2)c(C)nn1C (stereo not drawn),36.7%
10,Cc1cc(C(=O)N2C[C@@H]3COC[C@]3(CN(C)C)C2)c(C)o1,25.1%
11,CCOc1ccc(CN2CCN(C(=O)c3ccc(C)n3C)CC2)cc1,74.8%
12,Cc1ccc2c(c1)C(=O)NCC1(CCN(C(=O)c3cnccn3)CC1)O2,-32.2%
13,CNC(=O)N1CCC(=Cc2ccccc2)CC1,-27.4%
14,O=C(O)c1ccccc1-c1ccc(CN2CC(O)C2)cc1,-13.7%
15,OC1(Cn2ccc3ncccc32)CCN(Cc2ccccn2)CC1,50.6%
16,Cn1cnc2c1CCN(Cc1csc(Cc3ccccc3)n1)C2,-3.7%
17,CC(=O)NCC(=O)N1Cc2cc(C#N)ccc2C1c1cnco1 (stereo not drawn),65.9%
18,NCC(c1ccc(Cl)cc1)N1CCc2sccc2C1 (stereo not drawn),71.2%
19,Cc1n[nH]c(NC(=O)c2ccc(COCC(F)(F)F)cc2)c1C,52.5%
20,CC(=O)N(Cc1ccsc1)c1ccccc1,24.2%
21,COc1ccccc1N1CCN(Cc2nccc(OC)c2OC)CC1=O,40.7%
22,CCC(CCNC(=O)c1cc(C2CC2)nc2c1cnn2C)n1cccn1 (stereo not drawn),9.55%
23,Nc1nc2c(s1)C(c1c(F)cccc1Cl)CC(=O)N2 (stereo not drawn),30%

row,SMILES,INHIBITION
1,NC(=O)C(NC(=O)COC1CCCCC1)c1ccccc1 (stereo not drawn),22.5%
2,CCN1CC[C@@]2(C(=O)N(C)C)CCN(S(=O)(=O)c3ccccc3)CC[C@@H]12,-89.8%
3,Cc1nc(CN2CCCC2c2c(C)nn(C)c2Cl)oc1C (stereo not drawn),18.2%
4,CC1=NC2(CCN(CC(C)c3ccccc3)CC2)C(=O)N1 (stereo not drawn),14%
5,NC(=O)[C@@H]1Cc2ccccc2N1C(=O)C1CC(c2ccccc2)=NO1 (stereo partly drawn),-13.6%
6,CCS(=O)(=O)NCc1nc(C)cc(N2CCOCC2)n1,65.2%
7,COc1ccccc1OC1CCN(C(=O)c2c[nH]c(=O)[nH]c2=O)CC1,-7.76%
8,CC(CN1CCOC1=O)NC(=O)c1ccccc1Oc1ccccc1 (stereo not drawn),18.4%
9,CCS(=O)(=O)N1CCCCC1c1nc(C(C)C)no1 (stereo not drawn),57.3%
10,Cc1noc(C2CCCN(Cn3cc(Cl)cn3)C2)n1 (stereo not drawn),-9.39%
11,COc1ccccc1CC(=O)NS(=O)(=O)c1ccc(C#N)cc1,15.6%
12,CC(C)c1nc(O)c2nnn(C[C@H]3CCCN(Cc4ccsc4)C3)c2n1,32.3%
13,CC(=O)N1CC(c2ccnc(Nc3nccs3)n2)C1,12.6%
14,CCCC(=O)NCC1CCCN(Cc2cc(C)c(C)o2)C1 (stereo not drawn),54.4%
15,O=C(c1cnccn1)N1CCN2C[C@H](OCc3ccccc3)C[C@H]2C1,11%
16,CN(C)C(=O)[C@@H]1C[C@H]2OCC[C@H]2N(CCOc2ccc(Cl)cc2)C1,-23.4%
17,c1ccc(CCN2CCN(c3ccc4nncn4n3)CC2)cc1,60.9%
18,Fc1cnc(N2CCOC3(CCN(Cc4ccsc4)CC3)C2)nc1,71.6%
19,CO[C@@]1(C)C[C@@H](O)C12CCN(C(=O)C1(c3ccccc3F)CC1)CC2,32.5%
20,Cc1ccc(NC(=O)C2CSCN2C(=O)c2ccncc2)c(C)c1 (stereo not drawn),16.1%
21,Cc1cccnc1CN1CC[C@@](C)(O)[C@H](Oc2ccccc2)C1,24.4%
22,CC(NC(=O)Nc1nccs1)C(=O)NC1CCCC1 (stereo not drawn),40.2%
23,O=C(Cn1cccnc1=O)NC(Cc1ccsc1)c1nccs1 (stereo not drawn),29.3%

row,SMILES,INHIBITION
1,OCC1(NCc2cnc(-c3ccsc3)s2)CCOCC1,-11.7%
2,CCn1ncc2c1C(COC)CN(Cc1cccnc1)C2 (stereo not drawn),-67.6%
3,CCCn1c(C)c(CC(=O)N(C)CC(=O)OC)c2c1CC(C)(C)CC2=O,4.25%
4,O=C(c1cnccn1)N1CCN(c2ccnc3ccsc23)CC1,-7.46%
5,CCc1nc(C)c(C(=O)NCCNC(=O)Cc2cccc(F)c2)s1,-27.9%
6,CNS(=O)(=O)c1cccc(C(C)NCc2ccc(F)c(F)c2)c1 (stereo not drawn),59.4%
7,COc1cc(N2CC3(CCN(c4ncccn4)C3)C2)ncn1,12.1%
8,O=C(c1cc(-n2cccn2)ccc1Cl)N1CCC(N2CCCC2=O)CC1,18.5%
9,Cc1cnn(CC2CCCCN2C(=O)CC(F)(F)F)c1 (stereo not drawn),9.14%
10,O=C(O)C1CN(Cc2cccc(-c3ccccn3)c2)CCO1 (stereo not drawn),-1.45%
11,c1cncc(CN2CCn3c(Cn4cncn4)cnc3C2)c1,31.1%
12,COCCn1ccc(NCc2cc3cc(F)ccc3o2)n1,5.58%
13,Cc1noc(C)c1CNC(C(=O)N1CCOCC1)C(C)C (stereo not drawn),22.2%
14,CCC(CO)N(Cc1ccncc1)Cc1c[nH]nc1-c1ccc(F)cc1 (stereo not drawn),57.6%
15,CCN(C)c1ncnc2c1CCN(CC1CCOC1)CC2 (stereo not drawn),55.5%
16,Clc1ccc2[nH]c3c(c2c1)CCCC3c1nn[nH]n1 (stereo not drawn),30.2%
17,Cc1nc(C)n(CC2CCCN(CCCOc3ccc(F)cc3)C2)n1 (stereo not drawn),40.2%
18,CC(C)C(Sc1nnc(NC2CC2)s1)C(=O)NCc1cccnc1 (stereo not drawn),-26.7%
19,CCC[C@H]1CN(c2nc(CO)cs2)C[C@@H]1NC(=O)C1(COC)CC1,69.7%
20,C=C(C)Cn1cc(C(N)=O)nc1C1CC1,-6.67%
21,CSC(C)(C)CNC(=O)NC1CCC1,34.6%
22,Cc1ccsc1CNC(=O)N(C)Cc1cnn(C)c1,-14.86%
23,C[C@@H]1CN(C(=O)c2ccccc2F)C[C@]12CCN(CCN(C)C)C2=O,11.2%

row,SMILES,INHIBITION
1,Cc1ccc(C)c2c1NC(=O)C2CC(=O)O (stereo not drawn),-95.1%
2,Cc1ccc(-c2cc(CNC(=O)N3CCC(O)CC3)on2)cc1,-25.8%
3,CCN(CC)C(=O)c1ccc(CNc2ncc(C#N)cc2Cl)cc1,-22.8%
4,COc1ccc(N2CCC(N(C)C(=O)C(C)SC)CC2)cc1 (stereo not drawn),60.4%
5,Cc1ccccc1C(CC(=O)N1CCc2sccc2C1)NC(N)=O (stereo not drawn),3.3%
6,O=C(C1CCOCC1)N1CCC2(CCN(Cc3nccs3)CC2)CC1,18.3%
7,OC1CCN(c2ccnc(NCCc3ccccc3Cl)n2)CC1,39.1%
8,Cc1nc(NCC2CC2)nc2c1COCC21CCNC1 (stereo not drawn),38.1%
9,Fc1cccc2ncnc(NCC3(N4CCOCC4)CCSC3)c12 (stereo not drawn),91.1%
10,Cc1nc(NC2CCCC2)cc(C2CCN2c2ncccn2)n1 (stereo not drawn),26.7%
11,CCNC(=O)[C@@H]1C[C@H](NC(=O)c2cc(=O)[nH]c3ccc(C)cc23)CN1C,29.4%
12,O=C(CC1CCCC1)N1CC[C@H]2[C@H]1CCN2c1nncs1,43.8%
13,CCc1ncc(C(=O)N2CCC(Nc3ccc(C)nn3)CC2)s1,-58.7%
14,CN1CCCC(CCCc2cccnc2)(C(N)=O)C1 (stereo not drawn),50.1%
15,CCn1ncc(C(=O)NCc2ccc(C)c(OC)c2)c1C(F)(F)F,46.7%
16,CC(C)Cn1cncc1CNC(=O)c1cccc(CC2CCNCC2)c1,42.3%
17,O=C(c1cnc(OCC(F)(F)F)c(Cl)c1)N1CCc2ccc(O)cc2C1,70.9%
18,Cc1cnn(CC2CCCCN2CC(=O)NCc2ccccn2)c1 (stereo not drawn),-4.74%
19,CCNC(=O)C1CCN(c2cc(CC)nc3ccnn23)C1 (stereo not drawn),52.2%
20,c1csc(CN2CCC3(CC2)CCN(CC2CCOCC2)C3)n1,-8.85%
21,Cn1ccnc1CN1CCCN(C(=O)COC2CCCC2)CC1,-11.4%
